Compound activity deposited in PubChem BioAssay by National Center for Advancing Translational Sciences (NCATS).
Sampled rows, rich in hits. Any-hit rate of the full collection: about 2%.
LDHA block – qHTS assay for inhibitors of human lactate dehydrogenase; 480,000 tested, 0.15% active; L-lactate dehydrogenase A chain (Homo sapiens), P00338; purified LDHA, NADH/diaphorase-resazurin fluorescence; active compounds read low; activity change, % (values are at about 110 or 230 µM); AID 1347041, 2019; in the data active = activity change below about -30%; inconclusive = mostly about -25% to -30%;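 note: plate controls were DMSO wells for no effect and wells without enzyme for full effect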
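LDH5 2 nM; NADH 0.06 mM, pyruvate 0.2 mM; 200 mM Tris pH 7.4, EDTA, Tween-20; 5 min RT. Detection: diaphorase 0.133 mg/mL + resazurin 37 µM, fluorescence ex540/em590 at 0 and 20 min; normalized to enzyme-free and DMSO wells.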
Abeta yeast res – qHTS for compounds that reverse cellular toxicity of Amyloid beta (A-beta) peptide in yeast: Primary Screen; yeast expressing A-beta42, growth rescue, OD600, 48 h; response scale: 0% DMSO, 100% iron-clioquinol control; Potency, µM (doses to about 46.1 µM), hits mostly activators; 410,000 tested, 0.063% active; note: potency is the fitted concentration of half-maximal effect; nearly all actives have a fitted effect of over 55% in size
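Yeast A-beta toxicity model in growth medium with pinned compounds, 48 h at 30 C; growth read as absorbance at 600 nm. Normalized to FeCl3/clioquinol equimolar mix (positive) and DMSO (negative).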
aSyn rescue – qHTS of alpha-syn Inhibitors. Yeast expressing alpha-synuclein, growth rescue, BacTiter-Glo, 24 h. Potency, µM (highest dose often 46.1 µM), for the others: at the top dose growth rescue (activation), most hits filed as activators. 370,000 tested, 0.14% active; note: potency is the fitted concentration of half-maximal effect; % of control where 0% means no effect; nearly all actives have a fitted effect of over 65% in size
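Screening used galactose-induced yeast with toxic alpha-synuclein levels, exposed to compound for 24 hr at 30 deg C. Cell growth, read with BacTiter-Glo luminescence, gave the measured signal.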
FUS yeast rescue – qHTS for Suppressors of FUS Proteinopathy: Primary screen using FUS-linked yeast assay; AID 1347120, 2019; 390,000 tested, 0.24% active; Potency, µM (doses to about 76.6 µM), actives largely listed as activators; S. cerevisiae FUS-expressing, growth rescue, OD600, 24 h;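 note: potency is the fitted concentration of half-maximal effect; plate controls were DMSO vehicle for no effect and reference control for full effect; nearly all actives have a fitted effect of over 55% in size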
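Restored growth of FUS-toxic S. cerevisiae, read as 600 nm absorbance after 24 h at 30C in galactose medium (starting OD 0.005). Controls CP55940 and DMSO.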
IDH1 R132H inh – qHTS for Inhibitors of mutant isocitrate dehydrogenase 1 (IDH1): qHTS; Isocitrate dehydrogenase [NADP] cytoplasmic (Homo sapiens), O75874; IDH1-R132H enzyme, NADPH consumption, diaphorase/resazurin fluorescence; Potency, µM (series often up to 76.6 µM), without a hit: top-dose activity change, negative = inhibition, usual class: inhibitors; 390,000 tested, 0.093% active; AID 602179, 2012; note: potency is the fitted concentration of half-maximal effect; % is set by controls: 0 for no effect and ±100 for the full control effect; nearly all actives have a fitted effect of over 65% in size
Target sequence (O75874 whole entry R132H, stated change not applied): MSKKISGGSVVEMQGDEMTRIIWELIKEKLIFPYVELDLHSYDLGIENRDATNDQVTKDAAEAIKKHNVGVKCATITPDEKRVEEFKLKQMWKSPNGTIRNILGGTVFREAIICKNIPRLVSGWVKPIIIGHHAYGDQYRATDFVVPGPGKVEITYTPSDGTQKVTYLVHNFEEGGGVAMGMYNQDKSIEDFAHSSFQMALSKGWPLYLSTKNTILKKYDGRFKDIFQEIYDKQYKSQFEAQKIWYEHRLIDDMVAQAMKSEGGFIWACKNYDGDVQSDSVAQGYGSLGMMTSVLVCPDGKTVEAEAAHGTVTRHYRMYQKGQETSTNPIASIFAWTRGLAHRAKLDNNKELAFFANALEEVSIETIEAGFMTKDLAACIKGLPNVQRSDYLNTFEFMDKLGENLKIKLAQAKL
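IDH1-R132H (0.5 ug/mL dispensed) in pH 7.5 Tris buffer was preincubated 30 min with compound, then given a substrate mix of 0.016 mM NADPH and 2 mM alpha-KG for 80 min at room temperature; remaining NADPH was read by diaphorase/resazurin fluorescence.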
TDP43 rescue – qHTS of TDP-43 Inhibitors; 410,000 tested, 1.8% active; TDP-43 expressing yeast growth rescue, BacTiter-Glo, 24 h; AID 652104, 2013; Potency, µM (series often up to 46.1 µM), inactives show top-dose growth rescue (activation), most hits filed as activators; note: potency is the fitted concentration of half-maximal effect; % of control where 0% means no effect; nearly all actives have a fitted effect of over 50% in size
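Readout is BacTiter-Glo luminescence of cell growth, so inhibitors register as activators. TDP-43-expressing yeast at OD600=0.02 in galactose medium, after raffinose pregrowth to mid-log, were incubated with compound for 24 hr at 30 deg C.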
* hit, by the source's call; i = inactive; u = inconclusive; x = no result shown; [ ] = dose if it differs, or a comment. Unless noted, calls come from the whole dose curve; as a rule, active = well fitted curve in the direction sought with a large enough effect; inconclusive = small, poorly fitted or top-dose-only effect, or another doubt; inactive = no such curve, though single readings can be large; an effect the other way counts as inactive or inconclusive.

SMILES	LDHA block	Abeta yeast res	aSyn rescue	FUS yeast rescue	IDH1 R132H inh	TDP43 rescue
CCCCCCCCCCOC(=O)Cn1c(COc2ccccc2C)[n+](C)c2ccccc21	2.9	i	-51.9%	39.8µM*	-2.6%	x
N/C(=N\OC(=O)CCC1CCCCC1)c1cccnc1	2.5	i	-0.6%	i	3.3%	12.6µM*
Cc1ccc(C)c(CN2C(=O)c3ccccc3S(=O)(=O)c3ccc(C(=O)N4CCCC4)cc32)c1	-1.6	i	x	u	x	21.6%
CC(C(=O)Nc1c(F)cccc1F)N1CCN(c2ccc(O)cc2)CC1 (configuration not stated)	55.7	x	x	x	x	x
Cc1ccsc1/C=C/C1=Cc2c(sc(N)c2C#N)C(C)(C)C1	15.9	x	x	x	x	x
N#Cc1sc(NCc2ccccc2)nc1Cl	-2.2	i	10.9%	i	3.6%	8.5%
O=C(C(=O)N1CCC(c2ccccc2)CC1)c1ccc(F)c(F)c1	-1.6	i	9.4%	i	x	22.4µM*
COc1cc2c(cc1NC(=O)CSc1nnc(-c3cnccn3)n1-c1ccc(C)cc1)oc1ccccc12	x	x	x	17.8µM*	x	x
C#CCOCCOCCOCCNc1nc(N2CCN(C(=O)CCCCCCCCCCNC(=O)[C@H]([C@@H](C)CC)n3cc(CCCCCN)nn3)CC2)nc(N2CCN(C(=O)CCCCCCCCCCNC(=O)[C@H](CO)n3cc(CCCCCN)nn3)CC2)n1	3.6	i	-41.1%	14.1µM*	0.0%	7.7%
Nc1ccc(C#Cc2ccccc2)cc1	-2.8	i	4.9%	i	8.2%	14.1µM*
COc1cc(-c2nc3ccccc3s2)cc(OC)c1OC	6.2	x	x	x	x	x
Cc1ccc(NCc2ccc([N+](=O)[O-])s2)cc1	0.8	i	16.7%	i	5.5%	11.2µM*
COc1ccc(-n2nnnc2SCc2cc(=O)oc3cc(C)ccc23)cc1	8.3	x	x	x	x	x
N/C(=N\OC(=O)c1cccc2ccccc12)c1ccccn1	-0.2	i	-46.3%	i	7.3%	-42.0%
O=C(COC(=O)/C=C/c1ccccc1)NCc1ccco1	0.9	i	-4.3%	i	8.7%	5.1%
CCOc1ccc(S(=O)(=O)N2CCOCC2)cc1NC(=O)CCOc1ccc(C(C)(C)C)cc1	-7.8	i	-2.6%	i	-17.8%	u
COc1cccc(N2CCN(C(=O)CN3CCSc4ccccc43)CC2)c1	6.4	u	2.6%	i	6.1%	14.1µM*
Cc1ccc(-c2ccc(CCC(=O)O)n2C(C)C)cc1	-1.8	i	1.8%	i	1.0%	35.5µM*
O=C(CSc1nc2ccccc2c(=O)[nH]1)Nc1ccc([N+](=O)[O-])cc1	1.7	i	1.5%	i	2.7%	0.0%
COc1ccc(C2=C(C=O)C(c3ccccc3)c3ccccc3O2)cc1 (configuration not stated)	-1.4	x	x	x	x	x
O=C(Nc1nnc(SCc2ccc(F)cc2)s1)c1ccccn1	6.5	i	4.47µM*	i	6.8%	-27.1%
CC1Cc2ccccc2N1C(=S)NC(=O)c1ccco1 (configuration not stated)	-8.4	i	-11.2%	i	3.3%	u
CCCCN(CCCC)S(=O)(=O)c1ccc(C(=O)Nc2nnc(CSC)o2)cc1	-1.3	i	u	i	-5.2%	21.1%
CCc1ccc(/C=C2\SC(=S)N(CCCC(=O)N(CCO)c3ccccc3)C2=O)cc1	1.1	i	19.8%	22.4µM*	0.7%	35.5µM*
CCCc1c(C)nc(Nc2nc(C)c3cccc(OCC)c3n2)[nH]c1=O	17.5	x	x	x	x	x
CC1(C(=O)NS(=O)(=O)c2ccccc2Cl)CCN1C(=O)C1(c2ccc(Cl)cc2)CC1 (configuration not stated)	-2.5	i	2.0%	i	x	35.5µM*
COc1ccc2c(c1)CC/C2=N\OC(=O)c1cccc(C)c1	-7.0	i	-53.9%	x	-0.6%	5.01µM*
CC(=O)Nc1ccc(C2=NNC(=Nc3ccc(S(=O)(=O)N4CCOCC4)cc3)SC2)cc1	-17.5	i	-2.6%	i	13.1µM*	-4.3%
CC(C)=CC(=O)CC1(C#N)C(N)=C(C=O)CC1(C#N)C#N (configuration not stated)	6.3	x	x	x	x	x
